Consider 40 sequences from the supplement of paper PMC6555819.

One experiment deals with RARa:RXR (NR concentration 270 nM, RXRa partner concentration 90 nM). In words: PBM binding z-score (relative to random genomic background probes); higher = stronger binding; sequences stand for … in GC…GCGATTGACAGCGTAGAATGAAGG
Summed up:
(§1)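 Random background probes are the reference for binding z-scores. These scores derive from regression-normalized fluorescence on custom Agilent 4×180K protein-binding microarrays incubated 1 h with ligand-free nuclear receptor dimers. Binding was detected with antibodies against each partner (one per run).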
CCAGAAAGGTGAGAAGGTAACTCAGCCTCGATTA returned a PBM binding z-score of 1.28.
Still for that read-out and setting: in the case of GCTTACGGGTCAAAGGTTATTGCATGAATAGAAT it was 8.16.
Sequence CAAACTAGGTCAAATGTCAAAGTCGAGCCAACCA gave a PBM binding z-score of 4.96.
CGAACTAGGTCATCCAGGACAGCGAATACATTGA yielded a PBM binding z-score of 2.33.
Regarding TCATATAGGTAAACAGGTGACAGTCCGTAAGTTA, the PBM binding z-score amounted to 0.971.
Regarding GCAGACAGGTGAAACGCAGGTAACACAGGGTGGC, the PBM binding z-score worked out at 0.594.
Turning to AGAATGAGCTTATACGTAGATCAGGGAAGAAAGT, the PBM binding z-score is -0.221.
Turning to TCTGCTAGGTCAGTTGGTAAGCTAACGAGCTGCC, the PBM binding z-score amounted to 0.233.
On the same count and under the same terms, the value for TCTATTAGTTGATGGGCAACCGACGAGTCCGTTT was -0.171; that for ACTACTTGGTCAGCTGAGGTCACACACAATTCGG was 4.92; that for ATCGAAAGGTCGAGCTGAGTATAGAGAAAGGGAA was 2.89.
The sequence TCTGCTAGGTCAGTTGGTCACCTAACGAGCTGCC registered a PBM binding z-score of 0.734.
Regarding CCGACTGGGGCATAAGGTTAGCATAAGCCAGCCC, the PBM binding z-score was 0.115.
As to CGAACTAGGTTAGAACAGGACAGTGAAGGATGAT, the PBM binding z-score is 0.212.
For the sequence ATACCCAGGTGATCGTGAGGTCGTTGATACTAAC, the PBM binding z-score came to 1.95.
Sequence TAGCCTAGGGCATGCGGGCCAGTATAGTGTCGGC yielded a PBM binding z-score of -0.692.
Take ATATGTAGGTTAGCTGTGGTCATTCAGACTAGGC: the PBM binding z-score was 1.3.
In turn, TCTAGCAGGCCAGAGAGTCACTCAAGAGGTACGG displayed a PBM binding z-score of -0.29.

Another experiment deals with RARa homodimer (NR concentration 270 nM). Described as above. An outline of the steps:
as §1
Turning to GCGACTGGGCCATCAGCAGGTTACCATAACTTAA, the PBM binding z-score is -0.835.
CCGACTGGGGCCGAAAGGTTACCATACCATCCGG gave a PBM binding z-score of -0.324.
In turn, GCTCGGAGGACAACGTCAGAGCTTTGTCCGTAGA displayed a PBM binding z-score of -1.57.
Still for that read-out and setting: the value for TCATATTGGTAAAGGTGAAAGTCGAACGATATGA was 0.406.
Same read-out and setting: in the case of TGAATGAGGTTCAAGATCAGGGAACGTGGCGTCG it was 0.0432; in that of TAGCCTAGGTCATTCAGGGGCCAGGATAGAAAGC, -0.579; in that of AGTCAAAGTTCATCTAGGTAATGTAAGATATGCT, 1.8.
As to CGAACTAGGTCACTGACAGGACAGTGAATAGTAA, the PBM binding z-score is -0.0785.
For GATACAGGGTCAGCTAGAGGCTAGAGTATGGAAA, the PBM binding z-score amounted to 1.14.
TCTAGCAGGCCAGAGGGTAACTCAAGAGGTACGG had a PBM binding z-score of -0.296.
Same read-out and setting: in the case of ATCTCTAGGTAGAGTTCAGTGAAAGATCGATAGA it was 0.329; in that of TGAATGAGGTTAAAGTTCAGGGAACGTGGCGTCG, 0.262; in that of TCTATTAGATGATTAGGGCAACCGAAACAGCGGA, 0.326.
The sequence ATATGTAGGTTAAGGGTCATTCTGGTTGGTTCGC gave a PBM binding z-score of 2.03.
Sequence CGTCCAAGGTCAAAGTTCAGTGAAGAGATGACGG had a PBM binding z-score of 1.47.
The sequence GTTCGGAGGACAAGGTCAGAGCTTTGTCCGTAGA showed a PBM binding z-score of -0.913.
Same read-out and setting: in the case of TCGAGTAGGGTACCAATGGGGCATTCAGCTTTCT it was -1.44.
As for CGAACTAGGTCAAGAACAGTGAATCTCCGCACGC, the PBM binding z-score worked out at 0.13.
The same measure, in the same setting: the value for TCTTGTAGAGCAAAGGTTAAGAAAGCCGAAGCCT was -0.59.
On to CCGACTGGGCCAAAAAGGTCATTGATGCCGATAA, for which the PBM binding z-score turned out to be 0.897.
The sequence AAAATGAGGTTACCAAAGATCAGGGAAACGCTTG registered a PBM binding z-score of -0.123.
On to TCATATAGGTAAACAGGGGAAAGTCCGTAAGTTA, for which the PBM binding z-score came to 0.805.
The sequence CCAGAAAGGTGAGAAGGTAACTCAGCCTCGATTA came in with a PBM binding z-score of 0.133.
Still for that read-out and setting: the value for GCTTACGGGTCAAAGGTTATTGCATGAATAGAAT was 1.
The same measure, in the same setting: in the case of CAAACTAGGTCAAATGTCAAAGTCGAGCCAACCA it was 1.02; in that of CGAACTAGGTCATCCAGGACAGCGAATACATTGA, -0.0811.
The same measure, in the same setting: the value for TCATATAGGTAAACAGGTGACAGTCCGTAAGTTA was 0.875; that for GCAGACAGGTGAAACGCAGGTAACACAGGGTGGC was -0.376.
As to AGAATGAGCTTATACGTAGATCAGGGAAGAAAGT, the PBM binding z-score was -0.183.
On to TCTGCTAGGTCAGTTGGTAAGCTAACGAGCTGCC, for which the PBM binding z-score is -1.42.
Sequence TCTATTAGTTGATGGGCAACCGACGAGTCCGTTT showed a PBM binding z-score of 0.633.
In turn, ACTACTTGGTCAGCTGAGGTCACACACAATTCGG registered a PBM binding z-score of 0.831.
As to ATCGAAAGGTCGAGCTGAGTATAGAGAAAGGGAA, the PBM binding z-score was 0.139.
As for TCTGCTAGGTCAGTTGGTCACCTAACGAGCTGCC, the PBM binding z-score is -1.21.
Turning to CCGACTGGGGCATAAGGTTAGCATAAGCCAGCCC, the PBM binding z-score is -0.345.
Take CGAACTAGGTTAGAACAGGACAGTGAAGGATGAT: the PBM binding z-score is -0.0731.
With ATACCCAGGTGATCGTGAGGTCGTTGATACTAAC, the PBM binding z-score is -0.274.
Still for that read-out and setting: the value for TAGCCTAGGGCATGCGGGCCAGTATAGTGTCGGC was -0.647.
In the case of ATATGTAGGTTAGCTGTGGTCATTCAGACTAGGC, the PBM binding z-score was determined as 0.467.
TCTAGCAGGCCAGAGAGTCACTCAAGAGGTACGG yielded a PBM binding z-score of -0.925.

The test system of the next experiment is RARb:RXRa (NR concentration 270 nM, RXRa partner concentration 90 nM). Described as above. An outline of the steps:
as §1
GCGACTGGGCCATCAGCAGGTTACCATAACTTAA yielded a PBM binding z-score of 0.195.
CCGACTGGGGCCGAAAGGTTACCATACCATCCGG: the PBM binding z-score was determined as 2.01.
In turn, GCTCGGAGGACAACGTCAGAGCTTTGTCCGTAGA came in with a PBM binding z-score of 0.852.
The sequence TCATATTGGTAAAGGTGAAAGTCGAACGATATGA registered a PBM binding z-score of 1.94.
In turn, TGAATGAGGTTCAAGATCAGGGAACGTGGCGTCG displayed a PBM binding z-score of 1.17.
TAGCCTAGGTCATTCAGGGGCCAGGATAGAAAGC came in with a PBM binding z-score of 3.97.
Same read-out and setting: in the case of AGTCAAAGTTCATCTAGGTAATGTAAGATATGCT it was 4.94; in that of CGAACTAGGTCACTGACAGGACAGTGAATAGTAA, 3.9; in that of GATACAGGGTCAGCTAGAGGCTAGAGTATGGAAA, 3.88.
TCTAGCAGGCCAGAGGGTAACTCAAGAGGTACGG showed a PBM binding z-score of 0.332.
On to ATCTCTAGGTAGAGTTCAGTGAAAGATCGATAGA, for which the PBM binding z-score worked out at 1.82.
The sequence TGAATGAGGTTAAAGTTCAGGGAACGTGGCGTCG returned a PBM binding z-score of 3.63.
TCTATTAGATGATTAGGGCAACCGAAACAGCGGA returned a PBM binding z-score of 0.703.
The same measure, in the same setting: the value for ATATGTAGGTTAAGGGTCATTCTGGTTGGTTCGC was 3.56; that for CGTCCAAGGTCAAAGTTCAGTGAAGAGATGACGG was 5.44.
GTTCGGAGGACAAGGTCAGAGCTTTGTCCGTAGA returned a PBM binding z-score of 3.13.
Take TCGAGTAGGGTACCAATGGGGCATTCAGCTTTCT: the PBM binding z-score turned out to be 0.103.
CGAACTAGGTCAAGAACAGTGAATCTCCGCACGC returned a PBM binding z-score of 3.69.
In turn, TCTTGTAGAGCAAAGGTTAAGAAAGCCGAAGCCT displayed a PBM binding z-score of 1.62.
Take CCGACTGGGCCAAAAAGGTCATTGATGCCGATAA: the PBM binding z-score came out at 3.9.
AAAATGAGGTTACCAAAGATCAGGGAAACGCTTG: the PBM binding z-score was 2.31.
TCATATAGGTAAACAGGGGAAAGTCCGTAAGTTA gave a PBM binding z-score of 0.676.
On to CCAGAAAGGTGAGAAGGTAACTCAGCCTCGATTA, for which the PBM binding z-score came out at 2.67.
Still for that read-out and setting: the value for GCTTACGGGTCAAAGGTTATTGCATGAATAGAAT was 4.49; that for CAAACTAGGTCAAATGTCAAAGTCGAGCCAACCA was 4.26; that for CGAACTAGGTCATCCAGGACAGCGAATACATTGA was 3.81.
Same read-out and setting: in the case of TCATATAGGTAAACAGGTGACAGTCCGTAAGTTA it was 0.779; in that of GCAGACAGGTGAAACGCAGGTAACACAGGGTGGC, 0.622.
In turn, AGAATGAGCTTATACGTAGATCAGGGAAGAAAGT gave a PBM binding z-score of -1.13.
As to TCTGCTAGGTCAGTTGGTAAGCTAACGAGCTGCC, the PBM binding z-score was 3.29.
For the sequence TCTATTAGTTGATGGGCAACCGACGAGTCCGTTT, the PBM binding z-score came out at 0.125.
As to ACTACTTGGTCAGCTGAGGTCACACACAATTCGG, the PBM binding z-score stood at 3.59.
The sequence ATCGAAAGGTCGAGCTGAGTATAGAGAAAGGGAA gave a PBM binding z-score of 3.94.
The sequence TCTGCTAGGTCAGTTGGTCACCTAACGAGCTGCC gave a PBM binding z-score of 3.44.
Take CCGACTGGGGCATAAGGTTAGCATAAGCCAGCCC: the PBM binding z-score was 1.12.
Same read-out and setting: the value for CGAACTAGGTTAGAACAGGACAGTGAAGGATGAT was 0.527; that for ATACCCAGGTGATCGTGAGGTCGTTGATACTAAC was 0.914; that for TAGCCTAGGGCATGCGGGCCAGTATAGTGTCGGC was 0.881.
Same read-out and setting: the value for ATATGTAGGTTAGCTGTGGTCATTCAGACTAGGC was 1.2; that for TCTAGCAGGCCAGAGAGTCACTCAAGAGGTACGG was -0.0563.
